# High-throughput results deposited in PubChem BioAssay by Sanford-Burnham Center for Chemical Genomics.
# aDG glyco up: increases alpha dystroglycan glycosylation; Pro5-aDG cells, alpha-DG glycosylation AlphaScreen (IIH6); 0% Pro5, 100% B10-LARGE cell signal; activation, % at 10 µM; 360,000 tested, 0.22% active;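 active means activation of at least 8% versus controls, or a plate z-score of at least 8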;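 further: Pro5 are CHO cells carrying HIG-tagged alpha-DG that lacks glycosylation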
# NPR2 activator: GC-B (human) receptor activation; P20594; HEK293-GC-B cells, CNP EC30, cGMP TR-FRET; 0% at EC30 CNP, 100% saturating CNP; activation, % at 10 µM; 370,000 tested, 0.11% active; AID 1920062;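 active means activation at 10 µM reaching about 35% in either raw or pattern-adjusted values, limit read from the data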
# GC-A act: GC-A (human) enzyme activation; 370,000 tested, 0.14% active; HEK293 GC-A cells, cGMP TR-FRET, EC30 ANP; 0% at EC30 ANP, 100% saturating ANP; AID 1671463; P16066; activation, % at 10 µM; in the data active means activation above about 40%
# FAS-TE inh: inhibitors of human fatty acid synthase thioesterase domain. P49327. inhibition, % at 15 µM. recombinant FAS-TE, OMFH fluorogenic substrate, fluorescence endpoint. 360,000 tested, 0.67% active;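 active means compounds whose normalised, plate-corrected inhibition of enzyme fluorescence in the single-dose primary screen is 50% or more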
# FAS-TE inh conf: FAS thioesterase (human) inhibition, confirmation; shares compounds with FAS-TE inh; recombinant FAS-TE, OMFH fluorogenic substrate, fluorescence; inhibition, % at 15 µM; 2,300 tested, 45% active; AID 624325;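 active means compounds inhibiting the enzyme by at least 50% at 15 µM in any one of the replicates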
# A number is an active result; n = inactive; x = no result given. In the library only some 1.1% were active in any assay of this set; here they are far more common.
SMILES,aDG glyco up,NPR2 activator,GC-A act,FAS-TE inh,FAS-TE inh conf
O=C(O)c1cc(-c2ccc(/C=N/NC(=S)Nc3ccccc3)o2)ccc1Cl,n,n,n,50.2,54.8
C=CCn1c(SCc2cccc(C(F)(F)F)c2)nnc1-c1ccc(OC)cc1,x,n,n,x,x
Cc1nn(CC(=O)N2CCCC2)c(=O)c2nn(-c3ccccc3)c(C)c12,n,n,n,n,x
Cc1ccc(SCc2ccc(C(=O)Nc3cccc([N+](=O)[O-])c3C)cc2)cc1,n,n,n,51,n
CC(C)C[C@@H]1COc2cc(Br)ccc2S(=O)(=O)N1Cc1cn(Cc2ccc(F)cc2)nn1,x,n,n,x,x
CCn1c(Cc2cccs2)nnc1SCC(=O)Nc1ccc(OCc2ccccc2)cc1,x,n,n,x,x
CCNc1nc(SCC(=O)OC)nc(N2CCOCC2)n1,n,n,n,n,x
C=CCn1c(COc2ccccc2)nnc1SCC(=O)Nc1ccc(Oc2ccccc2)cc1,x,n,n,x,x
C[C@@H]1CN([C@H](C)CO)C(=O)c2cc(NC(=O)Nc3ccc(F)cc3)ccc2O[C@@H](C)CCCCO[C@H]1CN(C)S(=O)(=O)c1ccc(Cl)cc1,n,n,n,69,n
O=C1NC(Cc2ccccc2)c2nc3ccccc3c(=O)n2-c2cc3ccccc3cc21 (stereo not drawn),n,n,n,69.8,n
COc1ccc(-c2cc(C(F)(F)F)nc(N)n2)cc1,n,n,n,n,x
O=C(c1ccc(Cl)cc1)[C@@H]1[C@@H]2C(=O)N(c3ccccc3)C(=O)[C@@H]2C2c3ccccc3C=NN21 (stereo partly drawn),n,n,n,52,n
O=C(OC(c1ccccc1)c1nccc2ccccc12)c1cc([N+](=O)[O-])cc([N+](=O)[O-])c1 (stereo not drawn),n,n,n,50,n
O=C(COC(=O)c1cc([N+](=O)[O-])ccc1NCCO)Nc1ccc2c(c1)OCO2,n,n,n,77,51
Cc1ccc2c(=O)n3c(nc2c1)C(Cc1ccccc1)NC(=O)c1cc2ccccc2cc1-3 (stereo not drawn),n,n,n,76.4,n
CC(C)(N[C@@H](Cc1c[nH]c2ccccc12)C(=O)NCC(c1ccccc1)c1ccccc1)C(=O)NC1CCCCC1,x,n,n,x,x
C=C1C(=O)[C@]23C[C@H]1CCC2[C@@]1(C)C(C[C@@H]3O)[C@](C)(C(=O)OC)CC[C@@H]1O (stereo partly drawn),n,n,n,n,x
Cc1ccc(S(=O)(=O)Nc2ccc3c(c2)C(=O)N([C@H](C)CO)C[C@H](C)[C@H](CN(C)C(=O)Nc2cccc4ccccc24)OCCCC[C@@H](C)O3)cc1,n,n,n,61,n
CCS(=O)(=O)c1ccc(-c2csc(-c3ccc(Cl)cc3)n2)c(Cl)c1Cl,n,n,n,71,52
O=C(CN1C(=O)C2(OCCCO2)c2ccccc21)NCc1ccc(F)cc1,x,n,n,x,x
O=C(Nc1ccccc1)C(Cl)C(=O)c1ccccc1 (stereo not drawn),n,n,n,51,n
CCCNC(=O)C1CCN(S(=O)(=O)c2cccs2)CC1,n,n,n,n,x
CO[C@@H]1[C@H](O)CC[C@]2(O)CN(c3ccccc3)[C@](C)([C@H](O)CC=C(C)C)[C@@H]12,x,n,n,x,x
Cc1nn(-c2ccccc2)c2sc(C(=O)NC3CCCCCC3)cc12,x,n,n,x,x
COc1ccc2nc(NC(=O)c3ccc([N+](=O)[O-])o3)sc2c1,n,n,n,57.5,50.8
SMILES,aDG glyco up,NPR2 activator,GC-A act,FAS-TE inh,FAS-TE inh conf
O=C(COC(=O)c1cc([N+](=O)[O-])ccc1NCCO)Nc1cccc(S(=O)(=O)N2CCCC2)c1,n,n,n,70,69
Cc1ccc(S(=O)(=O)N(C)C)cc1NC(=S)NC(C)CCCC(C)C (stereo not drawn),n,n,n,58.3,53.1
CC(C)(C)OC(=O)NCCCC[C@H](NC(=O)c1nc[nH]c1C(=O)N[C@@H](CCCCNC(=O)OC(C)(C)C)C(=O)OC(C)(C)C)C(=O)OC(C)(C)C,n,n,n,n,x
Cn1c(SCc2ccccc2Cl)nc(C(F)(F)F)cc1=O,n,n,n,n,x
CCOc1ccc(CN(C(=O)c2oc3ccccc3c2C)C2CCS(=O)(=O)C2)cc1 (stereo not drawn),n,n,n,n,x
Cc1ccc(C(=O)Nc2cccc(S(=O)(=O)N3CCCCC3)c2)cc1[N+](=O)[O-],n,n,n,53,n
CCN1C(=O)[C@H]2[C@@H](c3ccc(-c4ccc(Cl)c(Cl)c4)c(OC)c3)N[C@@](Cc3ccccc3)(C(=O)OC)[C@H]2C1=O,n,n,n,70,n
